LMP1 NFkB inh = EBV LMP1-driven NF-kappaB luciferase reporter inhibitors, primary screen, cell-based, luminescence, single point. LMP1-induced NF-kappaB luciferase reporter cells. hit rate 0.69% among 350,000. inhibition, % at 12.5 µM; in the data active = inhibition above about 41%; inconclusive = no clear call, values can overlap the other calls;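 note: 0% = neutral control wells and 100% = reference inhibitor control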
MITF TRPM1 inh = inhibitors of MITF-dependent TRPM1 promoter reporter, primary screen, cell-based, SK-MEL-5, single point, luciferase; SK-MEL-5 TRPM1 promoter luciferase, 24 h; inhibition, % at 12.5 µM; hit rate 0.83% among 330,000; AID 488899, 2010;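 active = mean inhibition across replicates of 60% or more, whatever share of single replicates reaches that level; inconclusive = some that reach 60%, reason not given; inactive = mean inhibition across replicates below 60%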
PAX8 reporter = inhibitors of PAX8-driven TPO luciferase reporter, primary screen, RMG-I cells, single concentration | hit rate 1.2% among 360,000 | inhibition, % at 12.6 µM | SteadyGlo, 24 h;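 active = mean replicate inhibition at least 60% with every replicate also reaching 60%; inconclusive = only one of the two criteria is met; inactive = mean below 60% and not all replicates reaching 60%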;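 note: luciferase light reporting Pax8 driven TPO promoter activity; plate controls were median of neutral control wells for no effect and mitoxantrone controls for full effect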
aSyn 5UTR inh = MLPCN primary screen, SNCA 5' untranslated region; alpha-synuclein 5'UTR reporter, inhibitor activity; inhibition, % (tested at 7.5 µM); hit rate 0.82% among 300,000; AID 1813, 2009; in the data active = inhibition above about 60%; inconclusive = no clear call, values can overlap the other calls;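 note: H4 neuroglioblastoma cells stably carrying SNCA 5'UTR luciferase fusion; 0% = DMSO wells and 100% = positive control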
Shn3 3UTR inh = reduction of Shn3 3'UTR firefly luciferase signal, primary screen, Schnurri-3 inhibitor project, cell-based, Clone20 osteoblasts, set 2; hit rate 0.52% among 360,000; inhibition, % at 12.5 µM; Clone20 osteoblast Shn3 3'UTR firefly luciferase, 24 h;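 active = mean inhibition of at least 75% with every replicate also reaching 75%; inconclusive = mean inhibition at least 75% but some replicate below; inactive = mean inhibition below 75%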;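 note: 0% = median of neutral control wells and 100% = pilot-screen positive control compound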
* = called active by the depositor; ? = inconclusive; nt = not tested or not shown. Compounds with a hit are over-represented: about 2.1% of the library has one in this group of screens.

SMILES	LMP1 NFkB inh	MITF TRPM1 inh	PAX8 reporter	aSyn 5UTR inh	Shn3 3UTR inh
CCc1ccc(S(=O)(=O)/N=C2\C=C(Nc3cccc(C(=O)O)c3)C(=O)c3ccccc32)cc1	-9.3	20.2	-24.8	30.0	14.9
CCN(CC)CCNC(=O)c1ccc2c(c1NCCO)C(=O)c1ccccc1C2=O	nt	nt	69.0*	95.6*	25.4
CN(C)S(=O)(=O)c1cccc(NC(=O)CN(CCO)CC(=O)Nc2cccc(S(=O)(=O)N(C)C)c2)c1	-0.9	-13.5	31.6	-6.1	-11.8
COc1ccc(N2C(=O)C(Cl)=C(NCc3ccccc3)C2=O)cc1	65.1*	-0.7	nt	-29.7	-16.6
CS(=O)(=O)Nc1cccc(-c2cc(NC=O)c3ncc(-c4ccc(F)cc4)n3c2)c1	nt	nt	80.7*	nt	47.5
Cc1nc2ccc(NC(=O)c3cccc(S(=O)(=O)N(C)c4ccccc4)c3)cc2s1	26.3	19.9	nt	6.7	89.6*
COc1cccc(-c2cn3nc(C)c(C)nc3n2)c1	5.6	-33.7	nt	-69.9	-20.8
CCc1ccc(S(=O)(=O)/N=C2\C=C(Nc3ccc(O)cc3)C(=O)c3ccccc32)cc1	90.2*	99.9*	nt	101.4*	94.8*
N#C[C@H]1[C@H](c2ccc(C#Cc3ccccc3F)cc2)[C@H](CO)N1C(=O)C1CCC1	nt	nt	87.0*	nt	nt
C[C@@H]1CN([C@@H](C)CO)C(=O)c2cc(C3=CCCCC3)cnc2O[C@H]1CN(C)Cc1ccc(C(=O)O)cc1	nt	nt	-10.5	nt	nt
N#Cc1ccc(-c2nc3cc(Cl)ccc3c(=O)n2O)cc1	15.1	-5.6	16.2	-1.2	1.9
C[C@H]1CN([C@@H](C)CO)C(=O)Cc2cc(NC(=O)NC3CCCCC3)ccc2O[C@H]1CN(C)Cc1ccc(-c2ccccc2)cc1	nt	nt	103.2*	nt	nt
CCCNC(=O)N1C[C@@H](C)[C@@H](OC)CN(C)C(=O)c2cc(NS(=O)(=O)CC)ccc2OC[C@@H]1C	nt	nt	-2.0	nt	nt
CC(=O)CSc1ccc(-c2nc3cc(C)c(C)cc3[nH]2)cn1	71.7*	82.7*	68.5*	120.6*	68.8
CC(NC(=O)CSc1ncccn1)c1ccc(Cl)cc1Cl (configuration not stated)	-3.6	1.7	10.5	-2.3	40.4
C[C@@H]1CN([C@@H](C)CO)C(=O)Cc2cc(NC(=O)NC3CCCCC3)ccc2O[C@H]1CN(C)Cc1ccc(-c2ccccc2)cc1	nt	nt	79.5*	nt	nt
Cc1ccc(-c2ccc([C@@H]3[C@H](CO)N4CCCCN(C(=O)Nc5cccc(F)c5)C[C@@H]34)cc2)cc1	nt	nt	81.4*	nt	nt
COc1ccccc1NC(=O)c1c(Nc2ccccc2C)sc(C(=O)Nc2cccc(Cl)c2)c1N	42.8*	56.9	25.5	17.2	54.1
CCC(=O)N1[C@H](CO)[C@@H](c2ccccc2)[C@@H]1CN(CC)C(=O)c1ccc(F)cc1	nt	nt	-4.3	nt	nt
COc1ccc(NC(=O)Nc2ccc3c(c2)C(=O)N([C@@H](C)CO)C[C@@H](C)[C@@H](CN(C)Cc2ccc(Cl)c(Cl)c2)OCCCC[C@@H](C)O3)cc1	nt	nt	75.1*	nt	nt
COc1ccc(S(=O)(=O)N(C)C[C@@H]2OCCCC[C@@H](C)Oc3ccc(N(C)C)cc3C(=O)N([C@H](C)CO)C[C@@H]2C)cc1	nt	nt	17.6	nt	nt
N#Cc1ccc(-c2csc(NNC(=O)c3ccccc3)n2)cc1	13.6	3.3	nt	7.3	-7.2
CO[C@@H]1CC[C@@H]2CCN(C)C(=O)[C@H](C)[C@H](OC)CN(C)C(=O)c3cccc(C#N)c3OC[C@H]1O2	nt	nt	-8.6	nt	nt
Cc1c(NC(=O)c2cc(-c3ccccc3)on2)c(=O)n(-c2ccccc2)n1C	-15.2	4.7	nt	25.7	-5.9
O=C(c1cccc(-c2nnc(-c3ccccc3)o2)c1)N1CCCCC1	-22.3	-47.1	nt	-76.1	-27.4
SMILES	LMP1 NFkB inh	MITF TRPM1 inh	PAX8 reporter	aSyn 5UTR inh	Shn3 3UTR inh
CCOc1ccc(-c2nnc3ccc(SCC(=O)NCc4ccco4)nn23)cc1	7.3	-3.0	nt	-20.8	1.6
Cc1cccc(C)c1OCC(=O)OCC(=O)Nc1ccc(Cl)cn1	-4.4	-2.5	-4.4	nt	-3.9
CCN(Cc1ccccc1)C(c1cccc(C#N)c1)c1nnnn1C(C)(C)C (configuration not stated)	-8.7	-3.6	nt	12.0	0.2
COc1ccc(NC(=O)Nc2ccc3c(c2)C(=O)N([C@H](C)CO)C[C@H](C)[C@@H](CN(C)C(=O)Nc2ccccc2)O3)cc1	-18.2	1.3	-3.5	nt	-10.3
O=C(Oc1cccc2cccnc12)c1ccc(N2C(=O)C3C4CCC(C4)C3C2=O)cc1 (configuration not stated)	2.6	6.7	nt	-0.9	3.6
C[C@@H]1CN([C@H](C)CO)C(=O)Cc2cc(NC(=O)CCN3CCOCC3)ccc2O[C@@H]1CN(C)Cc1ccc2c(c1)OCO2	nt	nt	3.2	nt	nt
CC(Nc1ccccc1CO)C(=O)Nc1cccc(Cl)c1Cl (configuration not stated)	67.8*	15.2	4.9	37.5	3.5
O=C(NCc1ccccc1)/C(=C/c1cccc([N+](=O)[O-])c1)NC(=O)c1ccco1	26.5	nt	3.4	9.4	-29.9
O=C(NCc1ccccc1Cl)[C@H]1CCCN1C(=O)[C@H]1CCCN1	nt	nt	-9.7	nt	nt
COC(=O)C1=C(C)N(c2cc(C)cc(C)c2)/C(=C/c2ccc(O)cc2)C1=O	51.6*	0.5	17.0	-0.1	59.8
CN(C)c1ccc(C(=O)OCc2ccccc2)cc1	-17.0	-63.5	nt	-74.5	-41.2
OC(CNCCc1ccccc1)COc1ccc(OCC(O)CNCCc2ccccc2)cc1 (configuration not stated)	-106.1	84.1*	14.0	107.5*	nt
COc1cccc(S(=O)(=O)N2CCCCN3[C@H](CO)[C@@H](c4ccc(C#CC(C)C)cc4)[C@@H]3C2)c1	nt	nt	-22.2	nt	nt
Cc1cc(N/N=C/c2ccc(O)cc2)c2cccc(C)c2n1	5.5	50.6	13.0	-41.9	-0.1
C1CCC(C(CC2CCCCN2)C2CCCCC2)CC1 (configuration not stated)	-6.4	80.9*	-3.8	42.3	?
CCN(CC)CCN1C(=O)/C(=C\c2ccc(Cl)c([N+](=O)[O-])c2)SC1=Nc1ccc(OC)cc1	30.1	93.6*	54.0	73.8*	96.4*
O=C1c2cccc(O)c2C(=O)c2c(O)cccc21	nt	nt	nt	-17.1	nt
COc1ccc2oc(C(=O)NCCc3ccccc3)c(C)c2c1	53.8*	16.8	15.4	44.9	15.7
OCCNc1c2ccccc2nc2c(F)c(F)c(F)c(F)c12	-93.8	80.6*	36.1	-83.6	-23.4
